TDP1 cell noCPT: qHTS for Inhibitors of human tyrosyl-DNA phosphodiesterase 1 (TDP1): qHTS in cells in absence of CPT. Potency, µM (doses to about 46.2 µM), without a hit: top-dose activity change, negative = growth inhibition, actives largely listed as inhibitors. hit rate 15% among 420,000. DT40 Tdp1-/- hTDP1 cells, no CPT, ATP luminescence, 48 h. AID 686978, 2013; note: potency is the fitted concentration of half-maximal effect; % is set by controls: 0 for no effect and ±100 for the full control effect; nearly all actives have a fitted effect of over 55% in size
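A cellular qHTS used chicken DT40 cells lacking endogenous Tdp1 but carrying stably transfected human TDP1. Compounds were applied without camptothecin, and cell growth kinetics were judged by ATP-dependent luminescence after ≥48 hr.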
HepG2 viability: kills HepG2 cells in TGF-b inhibitor counter-screen. HepG2 CAGA-GFP viability, ATP luminescence, 18 h. Potency, µM (series often up to 46.1 µM), for the others: top-dose activity change, negative = cytotoxicity, hits mostly cytotoxic. hit rate 0.76% among 410,000. AID 588856; note: potency is the fitted concentration of half-maximal effect
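HepG2 CAGA-GFP cells (1000/well, DMEM with 1% FBS) received compound, then TGF-beta at 500 pg/mL final, and were incubated 18 hours at 37 degrees C. Viability was read by CellTiter-Glo luminescence. Media-only wells were set as complete cell-killing and DMSO as no toxicity.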
TDP1 block: TDP1 (human) enzyme inhibition | Q9NUW8 | Potency, µM (titrated, usually from 130 µM), for inactives: top-dose activity change, negative = inhibition, usual class: inhibitors | hit rate 0.28% among 350,000 | recombinant TDP1, AlphaScreen DNA substrate cleavage; note: potency is the fitted concentration of half-maximal effect; % is set by controls: 0 for no effect and ±100 for the full control effect; nearly all actives have a fitted effect of over 40% in size
Target sequence (Q9NUW8 whole entry, looked up): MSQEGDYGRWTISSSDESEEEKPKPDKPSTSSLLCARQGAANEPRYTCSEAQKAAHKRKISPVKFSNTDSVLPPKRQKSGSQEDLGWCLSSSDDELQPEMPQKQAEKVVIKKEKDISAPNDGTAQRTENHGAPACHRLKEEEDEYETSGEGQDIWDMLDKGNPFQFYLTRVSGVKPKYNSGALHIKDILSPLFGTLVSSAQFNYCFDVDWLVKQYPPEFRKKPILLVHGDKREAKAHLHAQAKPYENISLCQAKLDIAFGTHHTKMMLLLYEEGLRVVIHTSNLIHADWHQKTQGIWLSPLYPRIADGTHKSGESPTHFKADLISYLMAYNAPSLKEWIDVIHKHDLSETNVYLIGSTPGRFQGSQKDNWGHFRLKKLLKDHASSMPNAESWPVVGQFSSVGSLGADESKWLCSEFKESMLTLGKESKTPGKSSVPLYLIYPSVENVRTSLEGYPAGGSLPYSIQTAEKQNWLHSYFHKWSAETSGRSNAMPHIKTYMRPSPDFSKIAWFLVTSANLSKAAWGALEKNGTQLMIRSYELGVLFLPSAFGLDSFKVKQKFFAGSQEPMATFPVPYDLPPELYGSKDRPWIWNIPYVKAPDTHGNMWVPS
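E. coli-derived human Tdp1, 1 nM final. Cpd preinc 15 min RT; substrate 15 nM final, 5 min RT; AS bead mix 10 ug/ml final, 10 min RT. Signal loss = tyrosine-FITC cleavage. No-enzyme wells = max signal.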
IL-1B inflam inh: inflammasome signaling inhibition, IL-1 beta readout. THP-1 LPS/ATP IL-1B secretion, AlphaLISA, 16 h; active compounds read low. activity change, % at 57.5 µM. hit rate 4.7% among 360,000. AID 743279; in the data active = activity change below about -50%; inconclusive = mostly about -30% to -49%; note: % is set by controls: 0 for no effect and ±100 for the full control effect
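Secreted IL-1B measured by AlphaLISA bead assay after 16 h compound exposure of THP-1 cells; compounds (final up to 57.5 uM) added 1 h before LPS (250 ng/mL) and ATP (1.25 mM) stimulation; lower signal means less secretion.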
TGFb SMAD3 inh: inhibitors of TGF-b signaling; HepG2 CAGA-GFP TGF-b/SMAD3 reporter, GFP fluorescence, 18 h; TGF-beta stimulated, 500 pg/mL final; Potency, µM (titrated, usually from 46.1 µM), for the others: top-dose activity, negative = inhibition, hits mostly inhibitors; hit rate 1.2% among 410,000; note: potency is the fitted concentration of half-maximal effect; % is set by controls: 0 for no effect and ±100 for the full control effect; nearly all actives have a fitted effect of over 65% in size
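Per well, imaged GFP fluorescence of HEPG2 CAGA-GFP cells gives the signal; cells get compound, then TGF-beta (500 pg/mL final), 18 h at 37 degrees C; %Activity versus -TGF-beta and +DMSO controls.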
DT40 TDP1 CPT: DT40-hTDP1 cell growth loss with CPT | chicken DT40 Tdp1-/-;hTDP1 cells + 20 nM CPT, ATP luminescence, 48 h | AID 686979 | Potency, µM (doses to about 46.2 µM), for inactives: at the top dose activity change, negative = growth inhibition, most hits filed as inhibitors | hit rate 12% among 420,000; note: potency is the fitted concentration of half-maximal effect; % is set by controls: 0 for no effect and ±100 for the full control effect; nearly all actives have a fitted effect of over 55% in size
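Chicken DT40 Tdp1-/- cells complemented with human TDP1, 400 cells/well, exposed to compounds plus 20 nM camptothecin for at least 48 h at 37 C; viability read as ATP content by CellTiter-Glo luminescence.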
Numbers without * were called inactive; u = inconclusive; x = no result shown; ! = not confirmed by another sample; [ ] = dose if it differs, or a comment. Shown are actives, neighbours in structure and some others; about 19% of the full set was active somewhere. Unless noted, calls come from the whole dose curve; as a rule, active = well fitted curve in the direction sought with a large enough effect; inconclusive = small, poorly fitted or top-dose-only effect, or another doubt; inactive = no such curve, though single readings can be large; an effect the other way counts as inactive or inconclusive.

SMILES	TDP1 cell noCPT	HepG2 viability	TDP1 block	IL-1B inflam inh	TGFb SMAD3 inh	DT40 TDP1 CPT
COc1ccc(OC)c(C(=O)c2ccc(C(=O)c3cc(OC)ccc3OC)cc2)c1	u	-23.8%	8.8%	-75.1*	-12.5%	u
Cc1ccc(NC(=O)CNc2ccccc2N2CCCC2=O)cc1S(=O)(=O)N1CCOCC1	u	7.5%	-0.2%	5.0	3.0%	u
O=C(NCCCO)c1cc2c(cn1)[nH]c1ccccc12	-14.5%	-13.2%	x	u	-7.0%	-20.7%
O=C(NCc1ccccc1Cl)c1ccccc1CCc1ccccc1	16.4µM*	-4.2%	1.9%	-14.6	4.8%	u
CC(C)N1CSC(=S)N(Cc2ccccc2)C1	4.11µM*	-14.7%	7.2%	-98.7*	13.0%	4.11µM*
CCOc1ccc(NC(=O)CSC2=Nc3ccccc3C3=NC(CC(=O)NCc4ccccc4OC)C(=O)N23)cc1 (centres undefined)	u	-2.1%	5.4%	x	0.6%	u
COc1cc(NC(=O)c2ccc(-c3cccc([N+](=O)[O-])c3)o2)ccc1NC(=O)C(C)C	20.6µM*	-45.7%	3.9%	10.5	0.0%	u
O=C(NCCCN1CCN(c2ccccc2F)CC1)c1ccc2nc(N3CCCCC3)sc2c1	u	-23.3%	2.5%	x	-10.1%	u
N#Cc1cccc(NC(=O)N2CC3(CCN(C(=O)c4cnccn4)CC3)C2)c1	-1.6%	x	x	x	x	8.7%
Cc1ccccc1Oc1nc(-c2ccccn2)nc2ccccc12	5.17µM*	-29.0%	2.9%	u	u	4.11µM*
O=C(CSc1oc(-c2ccccc2)nc1S(=O)(=O)c1ccc(Cl)cc1)c1ccccc1	18.4µM*	-8.0%	5.9%	x	1.5%	14.6µM*
O=[N+]([O-])c1ccc(/C=C/c2ccnc3ccccc23)cc1	15.8µM*	-8.3%	x	x	-16.2%	11.2µM*
Clc1ccc2nc(-c3cccs3)c(Nc3ccc4c(c3)OCCO4)n2c1	-24.8%	4.4%	2.5%	x	22.4%	u
O=C(c1ccc2c(c1)N(Cc1ccc(Cl)cc1)C(=O)c1ccccc1S2=O)N1CCOCC1 (centres undefined)	u	-35.4%	4.6%	x	u	u
O=C(CN1CCN(C(c2ccccc2)c2ccccc2)CC1)N1CCOCC1	-5.0%	0.9%	0.0%	16.1	4.6%	9.2%
CCC(C)(C)C1CCc2[nH]nc(C(=O)NC3CCCC3)c2C1 (centres undefined)	u	-46.5%	-3.1%	u	0.2%	16.4µM*
COc1cc(NS(=O)(=O)c2ccc(N/C=C(\C#N)c3nc4cc(Cl)ccc4o3)cc2)nc(OC)n1	14.6µM*	-41.1%	5.1%	144.3	0.0%	9.2µM*
COc1ccc(-c2nc(NC(=O)c3cc(C(C)(C)C)nn3C)sc2C)cc1	20.6µM*	-2.7%	4.0%	-23.5	u	u
CSc1cccc(NC(=O)COC(=O)C2CCN(S(=O)(=O)c3ccccc3)CC2)c1	19.6%	1.4%	0.5%	-3.7	-2.0%	-25.1%
CCN(Cc1ccccc1)S(=O)(=O)c1cc(Br)cc2c1N(C(=O)C1CC1)CC2	8.2µM*	-24.3%	5.9%	x	u	10.3µM*
c1ccc(COc2cccc(-c3cc4nc(NCc5cccs5)ccn4n3)c2)cc1	u	-26.3%	x	27.8	u	u
COc1ccc(-c2cc(NC(C)=O)c3ncc(-c4ccccc4)n3c2)cc1OC	u	-61.7%	x	-25.4	-23.0%	u
FC(F)(F)c1ccccc1Cc1c(-c2cccc(Br)c2)nc2ccc(Cl)cn12	u	-0.7%	x	7.4	3.9%	u
Cc1c([N+](=O)[O-])c([N+](=O)[O-])nn1CC(=O)NCCc1ccccc1	6.9%	-18.7%	3.4%	-89.9*	-20.7%	-2.8%
O=C(Nc1cc(Cl)ccc1Cl)N1CCCC1	18.4µM*	7.5%	2.7%	-25.9	6.1%	20.6µM*
SMILES	TDP1 cell noCPT	HepG2 viability	TDP1 block	IL-1B inflam inh	TGFb SMAD3 inh	DT40 TDP1 CPT
Cc1nn(C)c2c1c(C(F)(F)F)cc(=O)n2CC(=O)NCc1ccccc1Cl	u	-0.5%	3.2%	x	11.3%	u
CC(C)Oc1cccc(C(=O)C2CCCN(C(=O)c3ccc4c(c3)OCO4)C2)c1 (centres undefined)	u	-8.3%	2.4%	3.1	-4.7%	u
COc1ccc(-c2nc3cc(C)ccc3cc2CN(C(=O)c2cccs2)C2CC2)cc1OC	13µM*	x	x	x	x	u
CCOc1cc(NC(=O)c2ccccc2C)c(OCC)cc1NC(=O)C1=Cc2ccccc2OC1	5.8µM*	12.8%	-2.6%	0.0	17.7%	7.31µM*
Cc1nc2n(c(=O)c1CCN1CCC(c3noc4cc(F)ccc34)CC1)CCC[C@H]2O	0.531µM*	x	x	x	x	0.0944µM*
O=C1CSC(=S)N1c1cccnc1	u	-35.6%	5.1%	2.8	-3.6%	u
Cc1ccc(NC(=O)CN2C(=O)C(c3ccc(C(C)(C)C)cc3)=NC2(C)C)cc1	u	-15.0%	0.0%	x	4.8%	u
C#CCN(C[C@@H]1[C@@H](OC(=O)NC2CC2)[C@@H](OC(=O)NC2CC2)CN(C(=O)OC(C)C)N1C(=O)OC(C)C)S(=O)(=O)c1ccc(C)cc1	16.4µM*	-7.2%	x	0.0	-11.4%	u
Cc1ccsc1CN1CCc2nc(Nc3ccccc3)ncc2C1	u	-26.2%	8.8%	x	-22.3%	u
CCOc1cc(NC(=O)C2CC2)c(OCC)cc1NC(=O)c1ccccc1OCC	u	-9.2%	4.6%	u	35.9%	u
COc1ccccc1N(CC(=O)NCCSCc1ccc(Cl)cc1)S(C)(=O)=O	23.1µM*!	-1.4%	5.7%	8.3	0.0%	20.6µM*
COc1ccc(NC(=O)Cc2c(C(=O)O)[nH]c3ccccc23)cc1OC	-0.6%	1.0%	5.9%	x	11.4%	2.4%
COc1cc(/C=C/C(C)=O)cc(OC)c1OC	u	18.0%	-4.7%	u	0.0%	-29.7%
Cc1snnc1C(=O)NC(=S)Nc1ccccc1	13µM*	-17.4%	5.1%	13.5	-10.1%	-29.2%
CCc1nc(-c2cc(S(=O)(=O)N3CCN(c4ccccc4)CC3)ccc2OC)no1	5.4%	0.5%	0.0%	x	-2.2%	2.5%
CC(C)c1onc(C(=O)N(C)Cc2ccccc2)c1[N+](=O)[O-]	-12.7%	-4.4%	-2.7%	-1.5	8.6%	14.4%
O=c1cc2nc(-c3ccccc3F)nc(SCc3ccc(Br)cc3)n2[nH]1	11.6µM*	-38.4%	-10.5%	x	u	18.4µM*

Source: PubChem BioAssay (National Center for Advancing Translational Sciences (NCATS))
